For 28 molecules, Tm shift relative to glycine control results are on record in PubChem BioAssay AID1259313 (Sanford-Burnham Center for Chemical Genomics, 2017).

Each structure is given as a SMILES string. The campaign covered roughly 340,000 compounds. About 8,500 (2.5%) were called active. The sample holds actives, similar compounds and a random draw of the others, so the mix is not that of the screen. Values without a mark were called inactive.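 Rule for the calls: active = melting temperature shift of at least 10% of the positive control shift, at one fixed dose; inactive = the rest.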

The test system of the assay is Glutamate receptor ionotropic, NMDA 3A (GRIN3A) ligand-binding domain. Description: NR3A LBD thermal stabilization by compounds – biophysical, differential scanning fluorimetry, uHTS, primary screen (AID 1259313). Conditions: at 25 µM, active compounds read high, 0% = protein alone, 100% = glycine-bound protein.
As for `Cc1c(S(=O)(=O)N2CC(C)CC(C)C2)c(=O)n(C)c(=O)n1C` (stereo not drawn), the Tm shift relative to glycine control was 11.1% (active).
The value for `Cc1ccc(S(=O)(=O)N(CC(=O)Nc2cccc([N+](=O)[O-])c2)Cc2ccc(Cl)cc2)cc1` was 3.38%; that for `Cc1noc(C)c1CSCC(=O)Nc1nc2ccc(Oc3ccccc3)cc2s1` was 0.97%; that for `Cc1ccc(S(=O)(=O)N(c2cccc(C)c2)C2CCS(=O)(=O)C2)cc1` (stereo not drawn) was -3.26%.
Then `COc1ccc(C(=O)Nc2cc(C)ccc2NC(=O)COc2ccccc2)cc1`, with -0.91%.
Then `C=C(C)COc1ccc(-c2nc(N)ncc2-c2ccccc2OC)c(O)c1`, with -3.37%.
`CC(=O)Nc1ccc(CN2CCN(Cc3ccc(F)c(F)c3)C(CCO)C2)cc1` (stereo not drawn): the Tm shift relative to glycine control was -0.08%.
The value for `CC(C)(C)C(=O)Nc1ccc(-c2cn3cccnc3n2)cc1` was -0.98%; that for `Nc1nonc1-n1nnc(C(=O)N/N=C\c2ccncc2)c1CN1CCCCC1` was 0.45%; that for `CC(C)Sc1nnc([C@H](Cc2ccccc2)NC(=O)OC(C)(C)C)o1` was 32.2% (active).
Then `CCc1ccc(-c2nn(-c3ccccc3)cc2CSC(=N)N)cc1`, with -0.35%.
The value for `Cc1ccc(C(=O)Nc2ccc(NC(=O)c3cccs3)cc2)c(C)c1` was 28.3% (active); that for `COc1ccc(N2CCN(C(=O)[C@@H](NC(=O)c3cc(OC)cc(OC)c3)C(C)C)CC2)cc1` was -0.58%; that for `C/C(=N\Nc1ccc(Cl)nn1)c1ccccc1O` was -6.71%.
On to `Cc1ccc(-n2c(C)cc(/C=N\NC(=O)CC(=O)NC(C)C)c2C)cc1`, for which the Tm shift relative to glycine control is -0.09%.
With `COC(=O)c1ccccc1SC1CC(=O)N(c2cccc(C)c2)C1=O` (stereo not drawn), the Tm shift relative to glycine control was -2.37%.
Then `CCOC(=O)[C@H]1[C@H]2COc3ccc(OC)cc3[C@@H]2N2C(=O)c3ccc(F)cc3NC(=O)[C@@]12C`, with -0.63%; and `Oc1ccc(-c2nncn2-c2ccccc2)cc1`, with -3.14%.
Then `O=C(O)c1cccc(NC(=O)c2cc(-c3cccc(Cl)c3)nc3ccccc23)c1`, with -12.1%; and `Cc1cccc(C(=O)Nc2ccc(C(=O)/C=C/c3cccs3)cc2)c1`, with 29.2% (active).
The value for `O=C1c2ccccc2NC(c2ccc(-c3cccc(Cl)c3)o2)N1O` (stereo not drawn) was -0.47%.
In the case of `CCCc1c(C(=O)N/N=C(\C)CCc2ccc(OC)cc2)nnn1-c1nonc1N`, the Tm shift relative to glycine control was 0.47%.
Then `CC1CN(c2cc(=O)n(Cc3ccc(F)cc3)c(=O)[nH]2)CC(C)O1` (stereo not drawn), with -2.45%; and `O=[N+]([O-])c1cc(Br)c(O)c(/C=N/Nc2nc3ccccc3s2)c1`, with 24.4% (active); and `COc1cc(OC)c(C(=O)NNC(=O)c2ccc(NS(=O)(=O)c3cccs3)cc2)cc1OC`, with 0.08%.
The value for `O=C(Nc1c(Cl)cccc1Cl)C1CCC1` was 12.7% (active).
Then `Cc1ccsc1C1C(C#N)=C(N)OC2=C1C(=O)CC(C)(C)C2` (stereo not drawn), with -2.21%.
For `CC/C(=N\O)C(C)(C)/[N+]([O-])=C/c1ccc(Br)cc1`, the Tm shift relative to glycine control was 0.62%.
